# According to the supplement of paper PMC13380429:
# Structures can show the parent of a compound that is named as a salt. Values without a mark were called inactive.
# Test system: Vero E6 infected with SARS-CoV-2
# Experiment: inhibition of SARS-CoV-2 cytopathic effect; higher = more antiviral protection, active = above 15
# Settings: 48 h
SMILES,inhibition of SARS-CoV-2 cytopathic effect (1 nM),inhibition of SARS-CoV-2 cytopathic effect (8.33 nM),inhibition of SARS-CoV-2 cytopathic effect (100 nM),inhibition of SARS-CoV-2 cytopathic effect (833.33 nM),inhibition of SARS-CoV-2 cytopathic effect (10000 nM)
Cc1ccc(NC(=O)c2cccc(N(C)C)c2)cc1NC(=O)c1ccc(O)cc1,-3.41%,-1.26%,6.65%,1.14%,6.69%
CO[C@H]1C[C@H](O[C@@H]2/C(C)=C/C[C@@H]3C[C@@H](C[C@]4(CC[C@H](C)[C@@H](C5CCCCC5)O4)O3)OC(=O)[C@@H]3C=C(C)/C(=N/O)[C@H]4OC/C(=C\C=C\[C@@H]2C)[C@]43O)O[C@@H](C)[C@@H]1O [selamectin],-1.61%,0.4%,-0.73%,2.72%,16.1% (active)
O=C(NCc1cccc(O)c1)Nc1nc(-c2ccncc2)cs1,1.7%,1.65%,-1.57%,-6.16%,-6.11%
COc1cc2ncnc(Nc3cccc(Cl)c3F)c2cc1OC(=O)N1CCN(C)C[C@H]1C,1.89%,2.48%,-1.03%,-2.96%,-9.49%
COCc1nnc(N2CC(Oc3ccc(F)cc3Cl)C2)n1-c1ccc(OC)nc1,-1.23%,-3.96%,-0.12%,-1.42%,-1.43%
CN(CC(=O)O)C(=N)N [creatine],-2.18%,1.25%,-2.37%,-1.57%,-4.4%
CCC(O)(CC(N)=O)c1ccccc1 (stereo not given) [3-hydroxy-3-phenylpentanamide],1.46%,0.49%,-0.1%,-10.4%,0.22%
COc1c(C)c2c(c(O)c1C/C=C(\C)CCC(=O)OCCN1CCOCC1)C(=O)OC2 [mycophenolate-mofetil],-1.57%,0.08%,0.94%,-5.7%,16.8% (active)
C[N+](C)(C)CCOC(=O)CCC(=O)OCC[N+](C)(C)C [succinylcholine-chloride],2.27%,-1.42%,-2.35%,0.85%,0.28%
C[C@H]1O[C@@H](Oc2c(-c3cc(O)c(O)c(O)c3)oc3cc(O)cc(O)c3c2=O)[C@@H](O)[C@@H](O)[C@@H]1O [myricitrin],0.43%,-0.53%,0.85%,-1.02%,-1.34%
CCCCCCCCCCCCCCCC[n+]1ccccc1 [cetylpyridinium],1.63%,0.22%,1.76%,-0.25%,-21.9%
CN(NC(=O)CC(=O)NN(C)C(=S)c1ccccc1)C(=S)c1ccccc1 [elesclomol],1.66%,2.35%,18% (active),19.7% (active),36.4% (active)
O=C(Nc1ccc(Cl)cc1)Nc1cccc(-c2cccc(N3CCCC3)n2)c1,1%,1.53%,-2.03%,-4.04%,-6.24%
COc1ccc(C(=O)C2CCN(CC(=O)N(Cc3nc4c(c(=O)[nH]3)COCC4)CC3CC3)CC2)cc1,1.44%,-0.07%,-1.36%,1.12%,-1.65%
"OCc1ccc(CO)o1 [2,5-furandimethanol]",-0.97%,0.38%,0.27%,2.21%,0.97%
Nc1cc(F)ccc1NC(=O)/C=C/c1cnn(C/C=C/c2ccccc2)c1,-1.39%,1.78%,0.89%,-2.26%,-1.9%
CN(C)CCOc1ccc(/C(=C(/CCCl)c2ccccc2)c2ccccc2)cc1 [Toremifene citrate],0.8%,0.55%,-0.55%,0.65%,3.86%
Cc1ccc2cc(-c3c(C)ccc(C(=O)c4c(-c5ccccc5)n(C)n(-c5ccccc5)c4=O)c3N)ccc2n1,-0.74%,-0.19%,-0.14%,2.1%,43.4% (active)
COc1nc(N)nc2c1ncn2[C@@H]1O[C@H](CO)[C@@H](O)[C@@H]1O [nelarabine],-1.29%,-1.48%,-0.71%,-0.9%,1.12%
CC1Nc2ccc(Cl)cc2S(=O)(=O)N1 (stereo not given),0.09%,1.51%,-2.37%,1.75%,2.76%

SMILES,inhibition of SARS-CoV-2 cytopathic effect (1 nM),inhibition of SARS-CoV-2 cytopathic effect (8.33 nM),inhibition of SARS-CoV-2 cytopathic effect (100 nM),inhibition of SARS-CoV-2 cytopathic effect (833.33 nM),inhibition of SARS-CoV-2 cytopathic effect (10000 nM)
C[C@H]1CCC/C=C/[C@@H]2C[C@H](O)C[C@H]2[C@H](O)/C=C/C(=O)O1 [brefeldin-A],0.16%,2.51%,47.2% (active),-3.55%,-4.89%
Cc1ccc(S(=O)(=O)NCl)cc1 [chloramine-T],1.46%,3.35%,1.32%,0.02%,-5.13%
O=C(NCCN1CCC2(CC1)C(=O)NCN2c1cccc(F)c1)c1ccc(F)c(F)c1,3.32%,2.54%,0.98%,1.22%,22% (active)
Cc1cc([C@@H](C)Nc2ccccc2C(=O)O)c2nc(N3CCOCC3)cc(=O)n2c1,-0.68%,-0.79%,-4.63%,-7.74%,-2.98%
CCn1c2ccccc2c2cc(Nc3ccnc(NCCCN4CCOCC4)n3)ccc21,-2.13%,-1.13%,0.05%,-0.2%,69.3% (active)
CC=CC1=C(C(=O)O)N2C(=O)[C@@H](NC(=O)[C@H](N)c3ccc(O)cc3)[C@H]2SC1 (mixture of isomers) [cefprozil],-0.42%,0.76%,2.16%,-0.77%,8.62%
Cc1noc(-c2ccc(-c3ccc(CC(=O)O)cc3)cc2)c1NC(=O)O[C@H](C)c1ccccc1,0.92%,0.35%,-2.41%,-3.36%,-4.34%
CCOc1cc(C=O)ccc1O [ethyl-vanillin],-2.26%,2.03%,-1.95%,-0.96%,-1.21%
CCCC(=O)Nc1cccc(NC(=O)c2ccccc2Br)c1,1.03%,1.45%,0.94%,-1.59%,-0.66%
COC(c1ccccc1)(c1ccccc1)[C@H](Oc1nc(C)cc(C)n1)C(=O)O [ambrisentan],-4.05%,-0.7%,-1.38%,-0.18%,-3.02%
COc1ccc2c(c1)[C@]13CCCC[C@@H]1[C@H](C2)N(C)CC3 [dextromethorphan],0.17%,-0.37%,0.6%,0.81%,-0.1%
COc1cc2c(NC3CCN(C)CC3)nc(N3CCCN(C)CC3)nc2cc1OCCOCCN(C)C,-0.25%,0.8%,-0.4%,2.99%,-3.09%
OCc1cc(C(O)CNCCCCCCOCCCCc2ccccc2)ccc1O (stereo not given) [salmeterol],0.19%,2.26%,10.4%,1.95%,-1.77%
CCCNCC(O)COc1ccccc1C(=O)CCc1ccccc1 (stereo not given) [propafenone],-2.13%,-0.69%,2.83%,3.83%,-0.5%
CC(C)(C)CC(C)(C)c1cc(Cc2cc(C(C)(C)CC(C)(C)C)cc(-n3nc4ccccc4n3)c2O)c(O)c(-n2nc3ccccc3n2)c1 [bisoctrizole],0.77%,2.98%,2.99%,1.93%,3.96%
NC(=O)c1cnc(N[C@@H]2CCCC[C@@H]2N)nc1Nc1cccc(-n2nccn2)c1,-1.26%,-0.3%,2.11%,-0.39%,24.4% (active)
O=P(O)(O)CN(CCN(CP(=O)(O)O)CP(=O)(O)O)CP(=O)(O)O,-3.44%,0.56%,-0.33%,2.43%,-1.39%
Nc1nc(Nc2ccccc2)nc2c1ncn2[C@@H]1O[C@H](CO)[C@@H](O)[C@H]1O,2.4%,4.07%,1.9%,1.06%,-2.77%
C/C(=C(\CCOP(=O)(O)O)SC(=O)c1ccccc1)N(C=O)Cc1cnc(C)nc1N [benfotiamine],0.45%,2.17%,2.51%,1.61%,0.69%
